# In PubChem BioAssay (EPA / NIEHS):
# Records with an inconclusive call do not appear. Activity calls are given as the source filed them. Rule for the calls: active = hit-call score of the fitted dose curve at least 0.9, where 1 is the maximum; inconclusive = response in the unintended direction; inactive = score below 0.9.
# Biological target: Estrogen receptor (Homo sapiens) (UniProt P03372)
# Assay: OT_ER_ERaERa_1440: Odyssey Thera (OT) 24-hour HEK293T Protein-Complementation Assay for Estrogen Receptor-alpha/-alpha Homodimer (AID 2283349);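 note: hits raise fluorescence above DMSO for agonists and antagonists alike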
# In short: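 HEK293T, stable ERα LBD (aa 310-547) homodimer PCA; 24 h compound exposure; mean fluorescence intensity (nuclear for agonists, nuclear plus cytoplasmic for antagonists) vs vehicle; positive fitting direction, DMSO baseline.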
# Estrogen receptor (Homo sapiens), sequence (P03372 whole entry, looked up, the tested form may be a part): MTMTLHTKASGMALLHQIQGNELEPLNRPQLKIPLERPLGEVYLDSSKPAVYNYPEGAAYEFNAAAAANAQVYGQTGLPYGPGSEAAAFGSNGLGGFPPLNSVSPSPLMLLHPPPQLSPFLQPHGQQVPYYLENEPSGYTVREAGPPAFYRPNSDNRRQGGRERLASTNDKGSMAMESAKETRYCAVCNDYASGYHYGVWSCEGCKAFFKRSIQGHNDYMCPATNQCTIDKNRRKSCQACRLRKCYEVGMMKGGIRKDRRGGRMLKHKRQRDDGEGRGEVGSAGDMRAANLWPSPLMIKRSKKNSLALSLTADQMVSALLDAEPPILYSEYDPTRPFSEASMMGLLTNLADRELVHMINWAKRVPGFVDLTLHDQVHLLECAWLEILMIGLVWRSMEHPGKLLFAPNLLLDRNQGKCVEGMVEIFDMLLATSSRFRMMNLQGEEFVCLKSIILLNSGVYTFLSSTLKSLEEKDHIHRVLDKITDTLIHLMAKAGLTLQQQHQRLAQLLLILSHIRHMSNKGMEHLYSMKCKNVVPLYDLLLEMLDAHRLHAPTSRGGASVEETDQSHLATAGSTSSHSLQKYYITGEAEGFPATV
SMILES,outcome,AC50
O=S1(=O)OC(c2ccc(O)cc2)(c2ccc(O)cc2)c2ccccc21,inactive,–
CCO[Si](C)(OCC)OCC,inactive,–
OC1CCCC1,inactive,–
Cc1ccc(C(C)c2ccc(C)c(C)c2)cc1C,–,84.6 µM (active)
CCCCCCCCCCCCCOP(=O)(O)O,inactive,–
CC(=O)[C@H]1[C@H](C#N)C[C@H]2[C@@H]3CC=C4C[C@@H](O)CC[C@]4(C)[C@H]3CC[C@@]21C,inactive,–
CO[Si](OC)(OC)c1ccccc1,inactive,–
CC(C)(C)c1ccc(N)cc1,inactive,–
O=c1cc(-c2ccccc2)oc2ccccc12,inactive,–
CC=C1CC2C=CC1C2 (stereo not given),inactive,–
c1c[nH]cn1,inactive,–
CN(C)c1ccc(N=Nc2ccccc2C(=O)O)cc1,inactive,–
OC1CCCCCCCCCCC1,inactive,–
CCCCC/C=C\CCC=O,inactive,–
NC(CO)(CO)CO,inactive,–
CC(C)c1ccc2c(C(C)C)cc(C(C)C)c(S(=O)(=O)O)c2c1,inactive,–
Oc1ccc(Cl)cc1Cc1cc(Cl)ccc1O,–,11.9 µM (active)
CCOC(=O)Cc1cccc2ccccc12,inactive,–
Cc1ccc(N/N=c2\c(=O)cc/c(=N/Nc3ccc(S(=O)(=O)O)cc3)c2=O)c(C)c1,inactive,–
C=C1C2CCC(C2)C1(C)C (stereo not given),inactive,–

# Biological target: Estrogen receptor (Homo sapiens) (UniProt P03372)
# Assay: OT_ER_ERaERa_0480: Odyssey Thera (OT) 8-hour HEK293T Protein-Complementation Assay for Estrogen Receptor-alpha/-alpha Homodimer (AID 2283351);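 note: rise in fluorescence from reassembled reporter fragments on ERα LBD homodimer in nucleus or whole cell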
# In short: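 Read-out: fluorescence intensity rise relative to DMSO, nuclear for agonists, nuclear plus cytoplasmic for antagonists. Construct is the ERα LBD (aa 310-547) homodimer fragment-complementation pair, stably expressed in HEK293T; exposure 8 h.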
SMILES,outcome,AC50
O=S1(=O)OC(c2ccc(O)cc2)(c2ccc(O)cc2)c2ccccc21,inactive,–
CCO[Si](C)(OCC)OCC,inactive,–
OC1CCCC1,inactive,–
Cc1ccc(C(C)c2ccc(C)c(C)c2)cc1C,–,70.3 µM (active)
CCCCCCCCCCCCCOP(=O)(O)O,inactive,–
CC(=O)[C@H]1[C@H](C#N)C[C@H]2[C@@H]3CC=C4C[C@@H](O)CC[C@]4(C)[C@H]3CC[C@@]21C,inactive,–
CO[Si](OC)(OC)c1ccccc1,inactive,–
CC(C)(C)c1ccc(N)cc1,inactive,–
O=c1cc(-c2ccccc2)oc2ccccc12,inactive,–
CC=C1CC2C=CC1C2 (stereo not given),inactive,–
c1c[nH]cn1,inactive,–
CN(C)c1ccc(N=Nc2ccccc2C(=O)O)cc1,inactive,–
OC1CCCCCCCCCCC1,inactive,–
CCCCC/C=C\CCC=O,inactive,–
NC(CO)(CO)CO,inactive,–
CC(C)c1ccc2c(C(C)C)cc(C(C)C)c(S(=O)(=O)O)c2c1,inactive,–
Oc1ccc(Cl)cc1Cc1cc(Cl)ccc1O,inactive,–
O=S(=O)(O)c1ccccc1C=Cc1ccc(-c2ccc(C=Cc3ccccc3S(=O)(=O)O)cc2)cc1,inactive,–
CCOC(=O)Cc1cccc2ccccc12,inactive,–
Cc1ccc(N/N=c2\c(=O)cc/c(=N/Nc3ccc(S(=O)(=O)O)cc3)c2=O)c(C)c1,inactive,–
C=C1C2CCC(C2)C1(C)C (stereo not given),inactive,–

# Biological target: Estrogen receptor (Homo sapiens) + Estrogen receptor beta (Homo sapiens) (UniProt P03372+Q92731)
# Assay: OT_ER_ERaERb_0480: Odyssey Thera (OT) 8-hour HEK293T Protein-Complementation Assay for Estrogen Receptor-alpha/-beta Heterodimer (AID 2283352)
# In short: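 Increase in mean fluorescence intensity, measured by laser scanning plate cytometry, reported ER-alpha/ER-beta LBD complementation in HEK293T cells after 8 h chemical exposure. DMSO served as baseline; basal signal is low, punctate and cytoplasmic.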
# Estrogen receptor (Homo sapiens) + Estrogen receptor beta (Homo sapiens), sequence (P03372 whole entry, looked up): as the sequence (P03372 whole entry, looked up, the tested form may be a part) above
# Estrogen receptor (Homo sapiens) + Estrogen receptor beta (Homo sapiens), sequence (Q92731 whole entry, looked up): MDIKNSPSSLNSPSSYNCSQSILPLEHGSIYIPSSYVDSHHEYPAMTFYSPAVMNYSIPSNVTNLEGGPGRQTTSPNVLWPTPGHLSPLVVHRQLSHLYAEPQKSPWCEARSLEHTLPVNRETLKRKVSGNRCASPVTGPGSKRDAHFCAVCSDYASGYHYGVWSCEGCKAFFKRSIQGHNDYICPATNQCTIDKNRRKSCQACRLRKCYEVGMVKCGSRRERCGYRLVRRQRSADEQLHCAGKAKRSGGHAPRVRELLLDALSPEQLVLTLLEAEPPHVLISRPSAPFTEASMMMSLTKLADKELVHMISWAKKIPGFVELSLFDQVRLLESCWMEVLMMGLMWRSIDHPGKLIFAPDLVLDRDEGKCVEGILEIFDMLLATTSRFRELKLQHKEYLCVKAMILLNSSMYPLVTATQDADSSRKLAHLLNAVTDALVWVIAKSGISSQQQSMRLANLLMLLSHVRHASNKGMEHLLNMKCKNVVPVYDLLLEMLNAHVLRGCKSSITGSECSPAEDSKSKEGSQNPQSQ
SMILES,outcome,AC50
O=S1(=O)OC(c2ccc(O)cc2)(c2ccc(O)cc2)c2ccccc21,inactive,–
OC1CCCC1,inactive,–
Cc1ccc(C(C)c2ccc(C)c(C)c2)cc1C,–,58 µM (active)
CCCCCCCCCCCCCOP(=O)(O)O,inactive,–
CC(=O)[C@H]1[C@H](C#N)C[C@H]2[C@@H]3CC=C4C[C@@H](O)CC[C@]4(C)[C@H]3CC[C@@]21C,inactive,–
CO[Si](OC)(OC)c1ccccc1,inactive,–
CC(C)(C)c1ccc(N)cc1,inactive,–
O=c1cc(-c2ccccc2)oc2ccccc12,inactive,–
CC=C1CC2C=CC1C2 (stereo not given),inactive,–
c1c[nH]cn1,inactive,–
Oc1ccc(Cl)cc1Cc1cc(Cl)ccc1O,–,11.9 µM (active)
O=S(=O)(O)c1ccccc1C=Cc1ccc(-c2ccc(C=Cc3ccccc3S(=O)(=O)O)cc2)cc1,inactive,–
CCOC(=O)Cc1cccc2ccccc12,–,61.7 µM (active)
Cc1ccc(N/N=c2\c(=O)cc/c(=N/Nc3ccc(S(=O)(=O)O)cc3)c2=O)c(C)c1,inactive,–
C=C1C2CCC(C2)C1(C)C (stereo not given),inactive,–

# Biological target: Androgen Receptor/SRC-1 Co-activator, AR (gene 367) (UniProt P10275)
# Assay: OT_AR_ARSRC1_0960: Odyssey Thera (OT) 16-hour HEK293T Protein-Complementation Assay for Androgen Receptor/SRC-1 Co-activator (AID 2283353);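 note: actives raise the signal above DMSO so potency reflects increased AR and SRC-1 complex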
# In short: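 Readout: 488 nm nuclear-to-cytoplasmic fluorescence ratio from imaging of at least 400 cells per image, 16 h post-dose. Reporter is Venus YFP complementation between AR and SRC-1 fusions, stably expressed in HEK293T; activity scored upward relative to DMSO.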
# Androgen Receptor/SRC-1 Co-activator, AR (gene 367), sequence (P10275 whole entry, looked up): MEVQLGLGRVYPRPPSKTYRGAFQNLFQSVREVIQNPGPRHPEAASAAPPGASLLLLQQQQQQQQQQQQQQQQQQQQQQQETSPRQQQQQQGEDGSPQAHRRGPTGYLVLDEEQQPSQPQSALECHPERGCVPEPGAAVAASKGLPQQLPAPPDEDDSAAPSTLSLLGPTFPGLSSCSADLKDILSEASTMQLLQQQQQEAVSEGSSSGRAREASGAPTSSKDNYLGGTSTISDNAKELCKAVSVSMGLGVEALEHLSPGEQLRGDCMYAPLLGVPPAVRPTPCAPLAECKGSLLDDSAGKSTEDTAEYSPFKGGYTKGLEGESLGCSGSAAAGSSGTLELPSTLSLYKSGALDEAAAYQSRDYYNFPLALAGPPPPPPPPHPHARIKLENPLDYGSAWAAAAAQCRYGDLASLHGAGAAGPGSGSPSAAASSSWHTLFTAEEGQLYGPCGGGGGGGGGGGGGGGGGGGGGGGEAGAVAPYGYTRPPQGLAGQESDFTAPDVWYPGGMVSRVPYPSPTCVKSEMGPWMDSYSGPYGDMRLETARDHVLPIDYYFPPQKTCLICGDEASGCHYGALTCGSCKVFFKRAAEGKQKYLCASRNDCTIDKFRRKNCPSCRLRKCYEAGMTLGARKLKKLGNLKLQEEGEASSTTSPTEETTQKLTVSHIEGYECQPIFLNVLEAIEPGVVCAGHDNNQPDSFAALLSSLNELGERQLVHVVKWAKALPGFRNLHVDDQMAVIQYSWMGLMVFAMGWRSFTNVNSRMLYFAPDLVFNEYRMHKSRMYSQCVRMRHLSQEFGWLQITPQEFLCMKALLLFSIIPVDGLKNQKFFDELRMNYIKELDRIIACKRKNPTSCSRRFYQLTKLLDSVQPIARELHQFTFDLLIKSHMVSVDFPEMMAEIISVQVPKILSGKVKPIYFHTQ
SMILES,outcome,AC50
O=c1cc(-c2ccccc2)oc2ccccc12,inactive,–
CCCCC/C=C\CCC=O,inactive,–
CC(C)c1ccc2c(C(C)C)cc(C(C)C)c(S(=O)(=O)O)c2c1,inactive,–
Oc1ccc(Cl)cc1Cc1cc(Cl)ccc1O,–,29.6 µM (active)
